Source: PubChem BioAssay (National Center for Advancing Translational Sciences (NCATS))
Compounds with a hit are over-represented: about 7.3% of the library has one in this group of screens.
NPC1 promoter act: activators of NPC1 promoter | AID 485313 | 320,000 compounds, 2.4% hits | Huh7 NPC1 promoter luciferase reporter, 24 h | Potency, µM (titrated, usually from 9.22 µM), actives largely listed as activators; also: nearly all actives have a fitted effect of over 60% in size
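In 1536-well qHTS, Huh7 cells harboring an NPC1 promoter–luciferase construct received compound for 24 h; activation was quantified by luminescence following luciferase reagent addition.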
SMN2 splice enh: increases expression of the SMN2 splice variant | Potency, µM (series often up to 46.1 µM), actives largely listed as activators | HEK293 SMN2-luciferase splicing reporter, luminescence, 30-36 h | AID 1458 | 210,000 compounds, 2.8% hits; also: nearly all actives have a fitted effect of over 55% in size
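HEK293 cells carry an SMN2 minigene-luciferase reporter in which exon 7 inclusion puts luciferase in frame. Cells were seeded at 2000 cells/well, attached for 10-12 hours, then exposed to compounds for 30-36 hours at 37C before ONE-Glo luminescence.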
FLuc counter: counter-screen for miR-21 project: firefly luciferase inhibitors or activators. P08659. purified FLuc, Km substrates, luminescence inhibition. Potency, µM (titrated, usually from 57.5 µM), most hits filed as inhibitors. 360,000 compounds, 6.9% hits; also: nearly all actives have a fitted effect of over 55% in size
Target sequence (P08659 whole entry, looked up): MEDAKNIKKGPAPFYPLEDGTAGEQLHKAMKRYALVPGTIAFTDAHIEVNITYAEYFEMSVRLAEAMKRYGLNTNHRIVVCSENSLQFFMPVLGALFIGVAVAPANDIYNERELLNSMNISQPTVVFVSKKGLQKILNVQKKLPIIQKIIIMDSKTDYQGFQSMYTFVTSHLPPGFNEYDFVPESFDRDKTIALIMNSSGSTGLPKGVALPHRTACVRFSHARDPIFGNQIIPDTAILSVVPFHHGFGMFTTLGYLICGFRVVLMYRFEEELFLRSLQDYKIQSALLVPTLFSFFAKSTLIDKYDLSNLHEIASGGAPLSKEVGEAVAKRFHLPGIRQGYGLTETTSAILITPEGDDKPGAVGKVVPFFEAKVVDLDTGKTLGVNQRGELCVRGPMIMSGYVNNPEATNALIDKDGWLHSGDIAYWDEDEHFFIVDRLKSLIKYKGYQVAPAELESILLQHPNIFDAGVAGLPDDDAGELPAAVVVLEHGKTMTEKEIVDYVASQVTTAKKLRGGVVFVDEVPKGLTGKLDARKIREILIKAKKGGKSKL
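Biochemical qHTS of compounds, final roughly 60 µM downward over six points, against 10 nM purified firefly luciferase using Km concentrations of substrates (10 uM D-luciferin, 10 uM ATP) in Tris acetate pH 7.5 buffer; luminescence output.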
ELG1 genotox: genotoxicity induction in ELG1-luciferase HEK293T cells; 330,000 compounds, 1.3% hits; Potency, µM (doses to about 46 µM), usual class: activators; HEK293T ELG1-luciferase reporter, luminescence, 16 h; AID 504466; also: nearly all actives have a fitted effect of over 60% in size
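Step 1: seed 2,000 HEK293T ELG1-luciferase cells per well. Step 2: add compound or DMSO, incubate 16 hr at 37 °C. Step 3: ONE-Glo, 30 min at room temperature, read luminescence.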
Rab9 promoter act: Rab9 promoter activation; Huh7 Rab9 promoter-luciferase reporter, luminescence, 24 h; Potency, µM (titrated, usually from 9.22 µM), hits mostly activators; 320,000 compounds, 2.8% hits; AID 485297; also: nearly all actives have a fitted effect of over 60% in size
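Cell-based reporter: Huh7 stable for Rab9 promoter-driven luciferase, plated in reduced-serum medium with 10% FBS at 1500 cells/well, compound-treated 24 h at 37 °C, luminescence read after 10 min reagent.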
p53 reactivation: restores transcriptional activity of mutant p53. H1299 p53-A138V BP100-luciferase reporter, luminescence, 24 h. Potency, µM (series often up to 92.2 µM), hits mostly activators. 320,000 compounds, 0.063% hits. AID 504706; also: nearly all actives have a fitted effect of over 45% in size
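p53-null H1299 cells stably carrying temperature-sensitive p53-A138V and a BP100-luciferase reporter were pinned with compounds (4-point, 1:5 series) and held 24 hrs at 37 deg C. Luminescence was read 10 min after detection reagent.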
Numbers stand for hits; n = inactive; u = inconclusive; x = no result shown; [ ] = dose if it differs, or a comment. Calls follow the shape of the dose curve; as a rule, active = well fitted curve in the direction sought with a large enough effect; inconclusive = small, poorly fitted or top-dose-only effect, or another doubt; inactive = no such curve, though single readings can be large; an effect the other way counts as inactive or inconclusive.

SMILES | NPC1 promoter act | SMN2 splice enh | FLuc counter | ELG1 genotox | Rab9 promoter act | p53 reactivation
O=C(Nc1ccc(Br)cc1)C1CCN(S(=O)(=O)c2cccc3nsnc23)CC1 | x | n | n | x | x | x
CCOc1ccc(-c2cn3c(n2)sc2cc(C(=O)NCCc4ccc(OC)c(OC)c4)ccc23)cc1 | x | n | u | x | x | x
N#CCc1nc(CSc2nc3ccccc3s2)cs1 | n | n | u | 18µM | u | u
CC(=O)c1cccc(NC(=O)N2CCc3ccccc3C2)c1 | 4µM | n | 13µM | u | u | n
CCCc1cc(C(=O)Nc2ccc(F)c(Cl)c2)no1 | n | x | 5.36µM | u | n | n
CCOc1cc(C(=O)OCc2cc(=O)n3nc(CC)sc3n2)cc(OCC)c1OCC | x | x | n | x | x | x
Cc1ccc(-c2nc3n(n2)Cc2ccccc2-3)cc1 | 3.5µM | 1.3µM | 0.3µM | u | 3.2µM | x
CC(C)c1ccc(NC(=O)c2ccc(Br)o2)cc1 | 0.891µM | 2.51µM | 2.13µM | u | 0.631µM | u
COc1ccc(OCc2cc(C(=O)NCC(C)Oc3cccnc3)no2)c(Cl)c1 (centres undefined) | u | x | 15µM | n | u | n
COc1cc(OC)c2c(-c3cccc(-c4ccc(N(C)C)cc4)c3)cc(=O)oc2c1 | x | x | x | 2.59µM | x | u
COc1cc(C(=O)OCc2cc(=O)n3nc(C(C)C)sc3n2)cc(OC)c1OC | x | x | n | x | x | x
CC1(C)CC(=O)C(C(C2=C(O)CC(C)(C)CC2=O)c2cccs2)C(=O)C1 (centres undefined) | n | x | 17µM | n | n | n
Cc1c(CC(=O)N[C@@H](C)C(=O)O)c(=O)oc2cc3oc4c(c3cc12)CCCC4 | n | x | 17µM | n | n | n
CCc1ccc2c(CN(C)Cc3ccccc3OC)cc(=O)oc2c1 | n | x | 17µM | n | n | n
Brc1ccc(N=NNc2ccccc2)cc1 | u | x | 6µM | u | u | u
Oc1ccc(/C=N/N=C/c2ccc(O)c(O)c2)cc1O | n | x | 15µM | n | n | x
Cc1csc(NC(=O)c2ccoc2C)n1 | u | 12.6µM | u | u | u | u
COc1ccc(NC(=O)c2cc(C(C)C)on2)cc1OC | n | n | u | u | n | n
Cc1ccc(C)c(NC(=O)c2ccc3ccccc3n2)c1 | 4µM | 14µM | 0.85µM | u | 2µM | u
CC1Cn2c(C(=O)NCCc3ccc(Cl)cc3)cc3cccc(c32)S1 (centres undefined) | x | x | n | x | x | x
CNC[C@H]1Oc2ccc(NC(=O)C3CCCCC3)cc2CC(=O)N([C@H](C)CO)C[C@@H]1C | x | x | x | n | x | n
COc1ccc(CCNC(=O)CCCCn2c(=O)c3ccccc3n(CC(=O)Nc3ccccc3C)c2=O)cc1OC | x | n | n | x | x | x
COc1ccc(CCNC(=O)CCSc2nc(-c3ccco3)cc(C(F)(F)F)n2)cc1OC | n | n | n[2.3 µM] | n | n | n
CCOc1ccc(CCNC(=O)c2cnc3sc(N4CCCCC4)nn3c2=O)cc1 | x | x | n | x | x | x
COc1ccc(-c2nc3cc(C(C)C)ccc3o2)cc1NC(=O)c1ccccc1[N+](=O)[O-] | x | n | 2.69µM | x | x | x
SMILES | NPC1 promoter act | SMN2 splice enh | FLuc counter | ELG1 genotox | Rab9 promoter act | p53 reactivation
CCn1cc(/C=N/NC(=O)c2cc3c(ccc4ccccc43)o2)c2ccccc21 | n | n | u | n | n | n
CC(=O)NCCC(=O)Nc1nc2ccc(Oc3ccccc3)cc2s1 | 1.41µM | x | 6.75µM | 3.66µM | 0.891µM | u
Cc1ccccc1Nc1nc(N)nc(COC(=O)c2ccccc2)n1 | u | u | 15µM | u | 2.2µM | u
Nc1nnc(SCC(=O)Nc2cccc(F)c2)s1 | x | u | n | x | x | x
Cc1nc(CN(C)C(=O)C2CCC(=O)N(CCc3cccc(F)c3)C2)cs1 (centres undefined) | n | x | n | n | n | n
COc1ccc(NC(=O)COC(=O)COc2cccc3c2OC(C)(C)C3)cc1 | n | x | n | n | n | n
Cc1ccc(CS(=O)(=O)c2ccccc2-c2nnc(-c3ccc(Cl)cc3)o2)cc1 | n | n | n | n | n | n
Nc1ncccc1OCc1ccc(Cl)c(Cl)c1 | 2.82µM | x | 7.57µM | u | 1.41µM | n
CC(NC(=O)c1ccc2c(c1)sc1nc(-c3ccc(F)cc3)cn12)C12CC3CC(CC(C3)C1)C2 (centres undefined) | x | x | n | x | x | x
CSc1ccccc1C(=O)Nc1nc2ccccc2[nH]1 | 3.2µM | 14µM | u | u | 4.5µM | u
